# Bioassay records from PubChem BioAssay.
# AI-2 QS mod: modulators of Vibrio harveyi AI-2 quorum sensing system; Vibrio harveyi JMH597 AI-2 luminescence/OD600 ratio, 9 h; stronger effect = lower value; strain lacks LuxN and CqsS sensors; 0 = neutral-control median; activity change, % at 7.5 µM; 300,000 compounds, 0.4% hits; in the data active means activity change below about -75%, passing the limit was not always enough;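 further: luminescence divided by OD600 gain over 9 h not by final OD600 alone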
# SMARCA2 act: SMARCA2 function activation, primary screen | MG213 cells, MMTV-luciferase reporter, dexamethasone, overnight | activation, % at 9.1 µM | 370,000 compounds, 1% hits; in the data active means activation above about 7.8%
# HSP90 refold inh: blocks HSP90-mediated luciferase refolding in reticulocyte lysate. inhibition, % at 5.6 µM. Rabbit reticulocyte lysate, luciferase refolding luminescence, 3 h. 290,000 compounds, 0.91% hits;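 active means inhibition above the screen-wide mean plus 3 SD, computed separately per campaign, cut at about 16% in these data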;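 further: inhibitors lower the luminescence because luciferase stays unfolded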
# PG9 Ab binder: PG9 antibody binding by small molecule | TR-FRET gp120-PG9 antibody binding | inhibition, % at 6.7 µM | 360,000 compounds, 0.43% hits; in the data active means inhibition above about 8.5%
# HSF1 inh: HSF1 inhibition. AID 2098. activity change, negative = inhibition, % at 7.5 µM (by protocol). 300,000 compounds, 0.77% hits. NIH3T3-HGL HSE-luciferase, MG132-induced, luminescence 8 h; stronger effect = lower value;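 active means more than half of replicate wells show activity change below -50%, luminescence cut by over half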;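 further: luciferase reports HSF-1 transcriptional activity via heat shock element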
# FXN GAA850 act: frataxin GAA850 promoter activation. 360,000 compounds, 0.56% hits. HEK293 lucGAA850 FXN promoter luciferase reporter, 24 h; percent of 10 µM SAHA response. activation, % at 6 µM;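 active means activation above the average of all compounds screened plus 3 SD, cutoff fixed separately per campaign, cut at about 7.5% in these data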
# Numbers stand for hits; i = inactive; nt = no result given. The list is not random: actives were taken first. Their share in the collection is about 3.4%.
SMILES,AI-2 QS mod,SMARCA2 act,HSP90 refold inh,PG9 Ab binder,HSF1 inh,FXN GAA850 act
CCCc1nc(SCC(=O)N2CCCCCC2)c2c(=O)n(C)c(=O)n(C)c2n1,i,nt,i,nt,i,nt
CCOc1ccc(/C=C2\SC(=S)N(CCC(=O)O)C2=O)cc1,i,i,i,i,-60,i
Nc1[nH]c(C(=O)c2ccccc2)c(-c2ccc(F)cc2)c1C(=O)c1c[nH]c2ccccc12,nt,i,nt,i,nt,nt
O=C(COC(=O)c1ccccc1SCC(=O)N1CCCC1)NC1CCS(=O)(=O)C1 (stereo unspecified),i,i,nt,i,-71,i
O=C(CNC(=O)[C@@H]1Cc2ccccc2CN1)Nc1ccc2c(c1)OCCO2,i,i,i,i,-52,i
CCc1ccc(OC(C)C(=O)N(Cc2ccco2)C2CCS(=O)(=O)C2)cc1 (stereo unspecified),i,i,i,i,-83,i
O=C(CCc1ccccc1)c1c(O)cc(O)cc1O,-81,i,nt,i,i,i
CC1Cc2ccccc2N1C(=O)COC(=O)c1cccc(Br)c1 (stereo unspecified),nt,i,nt,i,nt,i
O=C(Cc1cccs1)NC1CCCCN(Cc2ccc(Cl)cc2)C1=O (stereo unspecified),nt,i,nt,nt,nt,nt
O=C(Nc1nc(-c2cccs2)cs1)c1cccc(S(=O)(=O)N2CCCCCC2)c1,i,i,i,i,-61,i
O=C(Nc1ccc2c(c1)OCCO2)c1cccc(Cl)c1,i,i,i,i,i,i
COc1ccc(-c2cc(C(=O)Nc3ccc(OC)c(OC)c3)[nH]n2)c(C)c1,nt,i,nt,i,nt,i
COc1cc(C(=O)N=c2sc3c(C)ccc(OC)c3n2C)cc(OC)c1OC,i,i,i,i,i,i
CC(/C=N/NC(=O)C(O)c1ccccc1)=C\c1ccccc1 (stereo unspecified),i,i,i,i,i,7.8
COc1ccc(S(=O)(=O)Nc2ccccc2)cc1,i,i,nt,i,i,i
COc1cccc(/C=C2\CC3(OC(=O)c4ccc(F)cc4)CCCN2C3)c1 (stereo unspecified),nt,i,nt,nt,nt,nt
Cn1cccc1C(=O)N1CCN(S(=O)(=O)c2ccc(Cl)s2)CC1,nt,i,nt,nt,nt,nt
COc1cc(/C=N/NC(=O)c2cc(C)oc2C)ccc1O,i,i,i,i,-61,i
FC(F)(F)Oc1cccc(Cn2ccc3ccc(-c4ccc5ccn(Cc6ccccc6)c5c4)cc32)c1,nt,i,nt,nt,nt,nt
CO[C@H]1C=CO[C@@]2(C)Oc3c(C)c(O)c4c(O)c(c(C=NN5CCN(C6CCCC6)CC5)c(O)c4c3C2=O)NC(=O)C(C)=CC=C[C@H](C)[C@H](O)[C@@H](C)[C@@H](O)[C@@H](C)[C@H](OC(C)=O)[C@@H]1C,-185.1,nt,i,nt,i,nt
CCCCn1cc(S(=O)(=O)c2ccccc2)c(=O)c2cc(C)ccc21,i,i,i,i,-74,i
Cc1ccccc1C(=O)NC(=S)Nc1ccccc1N1CCCC1,i,i,i,i,i,i
COCCCNCCCCOc1ccc(OCc2ccccc2)cc1,i,i,i,i,i,i
COc1cccc(C(=O)N(c2ccc(C)cc2)C2C=CS(=O)(=O)C2)c1 (stereo unspecified),i,7.9,i,i,i,i
COc1ccc(-c2ccc3c(n2)CCCN3S(=O)(=O)c2ccc(C#N)cc2)cc1,nt,i,nt,i,nt,nt
CN[C@H]1C[C@H]2c3[nH]c4c(-c5cccc(C)c5)cccc4c3CCN2C[C@H]1[C@H](C)O,nt,i,nt,nt,nt,nt
CN(Cc1ccccc1)C(=O)c1ccccc1NC(=O)C1=CSCCO1,i,i,i,i,-76.1,i
CCCCc1c(-c2ccccc2OC)ncn1Cc1ccc(C)cc1,nt,i,nt,i,nt,nt
COc1ccc(Cc2nc(-c3ccc(Br)cc3)no2)cc1,-76,i,i,i,nt,i
COc1c(N2CCN(C(=S)NC3CC4CCC3C4)C(C)C2)c(F)cc2c(=O)c(C(=O)O)cn(C3CC3)c12 (stereo unspecified),i,i,i,i,-55,i
